Test results taken from PubChem BioAssay.
Active and inactive are the calls of the source.

Columns and labels:
[1] = small molecules captured by biotinylated probe aFSTL3 – biochemical, small-molecule microarray, fluorescence 635/667, stem cell growth factor project, primary screen (AID 1064); details: higher = more signal;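 further: measures binding of the biotinylated anti-FSTL3 antibody to printed compounds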
[2] = binders from COS7 lysate, DM2A8 probe, primary screen, torsin A project, cell lysate, small-molecule microarray, fluorescence 635/667 (AID 1065); details: higher = more signal, COS7 lysate expressing mutant human TOR1A
[3] = small molecules captured by biotinylated probe aFGF2 – biochemical, small-molecule microarray, fluorescence 635/667, stem cell growth factor project, primary screen (AID 1067); details: higher = more signal;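 further: measures binding of biotinylated aFGF2 protein to printed compounds on slides; z-score merges feature fluorescence and signal-to-noise across triplicate slides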
[4] = small molecules captured by biotinylated probe aFGF10 – biochemical, small-molecule microarray, fluorescence 635/667, stem cell growth factor project, primary screen (AID 1071); details: higher = more signal;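 further: score merges 667 nm spot intensity and signal to noise from triplicate slides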
[5] = target: Neurogenic locus notch homolog protein 2 (Homo sapiens) (UniProt Q04721); assay: small molecules binding Notch2 protein – biochemical, small-molecule microarray, 635 nm fluorescence, stem cell growth factors, primary screen (AID 1073); details: higher = more signal
[6] = target: Pro-neuregulin-1, membrane-bound isoform (Homo sapiens) (UniProt Q02297); assay: small molecules binding neuregulin-1 protein – biochemical, small-molecule microarray, fluorescence 635/667, psychiatric disease protein project, primary screen (AID 1075); details: NRG1 binding, 635 nm fluorescence, higher = more signal;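 further: score combines 667 nm spot fluorescence with signal to noise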
Chain of Pro-neuregulin-1, membrane-bound isoform (Homo sapiens) (Q02297 whole entry, looked up, the tested form may be a part, canonical isoform): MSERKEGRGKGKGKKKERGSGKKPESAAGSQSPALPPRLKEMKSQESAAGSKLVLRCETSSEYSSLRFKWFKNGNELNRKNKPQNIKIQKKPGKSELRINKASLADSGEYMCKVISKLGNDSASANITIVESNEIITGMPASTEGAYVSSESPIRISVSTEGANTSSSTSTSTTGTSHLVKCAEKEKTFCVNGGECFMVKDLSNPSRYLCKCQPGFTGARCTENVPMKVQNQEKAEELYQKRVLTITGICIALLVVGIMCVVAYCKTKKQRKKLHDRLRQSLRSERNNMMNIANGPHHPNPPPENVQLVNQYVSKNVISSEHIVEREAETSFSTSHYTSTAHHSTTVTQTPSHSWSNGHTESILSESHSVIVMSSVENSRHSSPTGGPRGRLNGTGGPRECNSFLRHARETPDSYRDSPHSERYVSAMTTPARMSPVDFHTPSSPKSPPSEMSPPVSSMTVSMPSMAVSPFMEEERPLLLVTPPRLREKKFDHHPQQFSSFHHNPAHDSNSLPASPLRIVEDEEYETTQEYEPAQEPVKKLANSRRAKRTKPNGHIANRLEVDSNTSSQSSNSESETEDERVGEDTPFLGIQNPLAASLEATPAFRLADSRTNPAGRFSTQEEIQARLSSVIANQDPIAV

[7] = test system: Neuregulin-1 EGF-like domain; assay: small molecules binding NRG1 EGF domain – biochemical, small-molecule microarray, 635 nm fluorescence, primary screen (AID 1081); details: higher = more signal;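 further: binding of the protein to compounds printed on small-molecule microarray slides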
[8] = FRG1 expression reporter modulators in myotubes – cell-based, C2C12 myotubes, firefly/Renilla luciferase, luminescence, FRG1 inhibition for FSHD, primary screen (AID 1084); details: FRG1 promoter luciferase, higher = more signal, called active from +8 up or from −8 down
[9] = small molecules captured by biotinylated probe aFST – biochemical, small-molecule microarray, fluorescence 635/667, stem cell growth factor project, primary screen (AID 1086); details: higher = more signal;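 further: score merges 667 nm fluorescence with signal-to-noise of each printed compound spot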
[10] = binders of probe aHhip on microarray, primary screen, stem cell growth factor project, biochemical, small-molecule microarray, fluorescence 635/667 (AID 1087); details: higher = more signal;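 further: score merges spot fluorescence at 667nm with spot signal to noise ratio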
[11] = test system: PRMT1 (protein arginine N-methyltransferase 1); assay: small molecules binding arginine methyltransferase PRMT1 – biochemical, small-molecule microarray, 635 nm fluorescence, primary screen (AID 1088); details: higher = more signal;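 further: binding of Prmt1 protein to compounds spotted on small-molecule microarray slides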
[12] = growth effects on S. cerevisiae YJM789 – YJM789 clinical isolate, OD600, 24 h, basal, primary screen (AID 1089); details: higher = more signal, called active from +8 up or from −8 down;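 further: growth of clinical yeast isolate S. cerevisiae YJM 789 seeded 1000 cells per well; test concentration not given here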
[13] = S. pombe growth modifiers, basal conditions – strain 972, OD600, 24 h, no modulator, primary screen (AID 1090);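 further: basal condition with compound alone and no growth modifier present; test concentration not given here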; details: S. pombe 972 growth, higher = more signal, called active from +8 up or from −8 down
[14] = budding yeast growth modifiers under rapamycin – strain BY4716, OD600, 96 h, primary screen (AID 1091); further: test concentration not given here; details: S. cerevisiae BY4716 + rapamycin, higher = more signal, called active from +8 up or from −8 down
[15] = target: Torsin-1A-interacting protein 2 (Homo sapiens) (UniProt Q8NFQ8); assay: small molecules binding lysate-expressed LULL1 – cell lysate, human LULL1 lysate, 635/667 nm fluorescence, primary screen (AID 1092); details: small-molecule microarray, hLULL1 lysate binding, 635 nm fluorescence; higher = more signal;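 further: probe is lysate of COS7 cells overexpressing human LULL1; score merges per-feature 667 nm fluorescence with signal-to-noise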
Chain of Torsin-1A-interacting protein 2 (Homo sapiens) (Q8NFQ8 whole entry, looked up): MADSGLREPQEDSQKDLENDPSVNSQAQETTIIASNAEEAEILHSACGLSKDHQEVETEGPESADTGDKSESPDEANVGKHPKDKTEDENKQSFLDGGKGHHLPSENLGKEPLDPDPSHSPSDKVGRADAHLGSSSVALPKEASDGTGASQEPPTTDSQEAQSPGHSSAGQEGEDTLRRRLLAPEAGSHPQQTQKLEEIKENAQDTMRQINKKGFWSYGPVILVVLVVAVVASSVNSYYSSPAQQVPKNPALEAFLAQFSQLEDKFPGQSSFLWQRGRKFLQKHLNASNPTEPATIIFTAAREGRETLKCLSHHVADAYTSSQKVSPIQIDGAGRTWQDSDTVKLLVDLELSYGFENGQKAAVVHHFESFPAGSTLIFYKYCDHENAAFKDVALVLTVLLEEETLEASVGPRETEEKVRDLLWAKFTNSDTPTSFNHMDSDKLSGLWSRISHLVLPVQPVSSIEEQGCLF

[16] = optical density change of DRC41 E. coli – strain DRC41, OD650, 24 h, E. coli filamentation project, primary screen (AID 1093);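 further: MC1000 strain lacking acrAB efflux and sulA so SOS filamentation is blocked; test concentration not given here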; details: E. coli DRC41 growth, higher = more signal, called active from +8 up or from −8 down
[17] = probe aLefty2 binding to arrayed compounds – biochemical, biotinylated probe, 635/667 nm fluorescence, primary screen (AID 1094); details: small-molecule microarray, higher = more signal;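 further: score merges spot fluorescence near 667 nm with spot signal-to-noise ratio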
[18] = test system: Noggin (protein binding on small-molecule microarray); assay: small molecules binding Noggin protein – biochemical, 635/667 nm fluorescence, primary screen (AID 1095); details: 635 nm fluorescence, higher = more signal;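 further: score merges 667 nm feature fluorescence with signal to noise over triplicate slides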
[19] = target: Neurogenic locus notch homolog protein 3 (Homo sapiens) (UniProt Q9UM47); assay: small molecules binding NOTCH3 protein – biochemical, 635/667 nm fluorescence, primary screen (AID 1096); details: small-molecule microarray, 635 nm fluorescence, higher = more signal
Chain of Neurogenic locus notch homolog protein 3 (Homo sapiens) (Q9UM47 whole entry, looked up): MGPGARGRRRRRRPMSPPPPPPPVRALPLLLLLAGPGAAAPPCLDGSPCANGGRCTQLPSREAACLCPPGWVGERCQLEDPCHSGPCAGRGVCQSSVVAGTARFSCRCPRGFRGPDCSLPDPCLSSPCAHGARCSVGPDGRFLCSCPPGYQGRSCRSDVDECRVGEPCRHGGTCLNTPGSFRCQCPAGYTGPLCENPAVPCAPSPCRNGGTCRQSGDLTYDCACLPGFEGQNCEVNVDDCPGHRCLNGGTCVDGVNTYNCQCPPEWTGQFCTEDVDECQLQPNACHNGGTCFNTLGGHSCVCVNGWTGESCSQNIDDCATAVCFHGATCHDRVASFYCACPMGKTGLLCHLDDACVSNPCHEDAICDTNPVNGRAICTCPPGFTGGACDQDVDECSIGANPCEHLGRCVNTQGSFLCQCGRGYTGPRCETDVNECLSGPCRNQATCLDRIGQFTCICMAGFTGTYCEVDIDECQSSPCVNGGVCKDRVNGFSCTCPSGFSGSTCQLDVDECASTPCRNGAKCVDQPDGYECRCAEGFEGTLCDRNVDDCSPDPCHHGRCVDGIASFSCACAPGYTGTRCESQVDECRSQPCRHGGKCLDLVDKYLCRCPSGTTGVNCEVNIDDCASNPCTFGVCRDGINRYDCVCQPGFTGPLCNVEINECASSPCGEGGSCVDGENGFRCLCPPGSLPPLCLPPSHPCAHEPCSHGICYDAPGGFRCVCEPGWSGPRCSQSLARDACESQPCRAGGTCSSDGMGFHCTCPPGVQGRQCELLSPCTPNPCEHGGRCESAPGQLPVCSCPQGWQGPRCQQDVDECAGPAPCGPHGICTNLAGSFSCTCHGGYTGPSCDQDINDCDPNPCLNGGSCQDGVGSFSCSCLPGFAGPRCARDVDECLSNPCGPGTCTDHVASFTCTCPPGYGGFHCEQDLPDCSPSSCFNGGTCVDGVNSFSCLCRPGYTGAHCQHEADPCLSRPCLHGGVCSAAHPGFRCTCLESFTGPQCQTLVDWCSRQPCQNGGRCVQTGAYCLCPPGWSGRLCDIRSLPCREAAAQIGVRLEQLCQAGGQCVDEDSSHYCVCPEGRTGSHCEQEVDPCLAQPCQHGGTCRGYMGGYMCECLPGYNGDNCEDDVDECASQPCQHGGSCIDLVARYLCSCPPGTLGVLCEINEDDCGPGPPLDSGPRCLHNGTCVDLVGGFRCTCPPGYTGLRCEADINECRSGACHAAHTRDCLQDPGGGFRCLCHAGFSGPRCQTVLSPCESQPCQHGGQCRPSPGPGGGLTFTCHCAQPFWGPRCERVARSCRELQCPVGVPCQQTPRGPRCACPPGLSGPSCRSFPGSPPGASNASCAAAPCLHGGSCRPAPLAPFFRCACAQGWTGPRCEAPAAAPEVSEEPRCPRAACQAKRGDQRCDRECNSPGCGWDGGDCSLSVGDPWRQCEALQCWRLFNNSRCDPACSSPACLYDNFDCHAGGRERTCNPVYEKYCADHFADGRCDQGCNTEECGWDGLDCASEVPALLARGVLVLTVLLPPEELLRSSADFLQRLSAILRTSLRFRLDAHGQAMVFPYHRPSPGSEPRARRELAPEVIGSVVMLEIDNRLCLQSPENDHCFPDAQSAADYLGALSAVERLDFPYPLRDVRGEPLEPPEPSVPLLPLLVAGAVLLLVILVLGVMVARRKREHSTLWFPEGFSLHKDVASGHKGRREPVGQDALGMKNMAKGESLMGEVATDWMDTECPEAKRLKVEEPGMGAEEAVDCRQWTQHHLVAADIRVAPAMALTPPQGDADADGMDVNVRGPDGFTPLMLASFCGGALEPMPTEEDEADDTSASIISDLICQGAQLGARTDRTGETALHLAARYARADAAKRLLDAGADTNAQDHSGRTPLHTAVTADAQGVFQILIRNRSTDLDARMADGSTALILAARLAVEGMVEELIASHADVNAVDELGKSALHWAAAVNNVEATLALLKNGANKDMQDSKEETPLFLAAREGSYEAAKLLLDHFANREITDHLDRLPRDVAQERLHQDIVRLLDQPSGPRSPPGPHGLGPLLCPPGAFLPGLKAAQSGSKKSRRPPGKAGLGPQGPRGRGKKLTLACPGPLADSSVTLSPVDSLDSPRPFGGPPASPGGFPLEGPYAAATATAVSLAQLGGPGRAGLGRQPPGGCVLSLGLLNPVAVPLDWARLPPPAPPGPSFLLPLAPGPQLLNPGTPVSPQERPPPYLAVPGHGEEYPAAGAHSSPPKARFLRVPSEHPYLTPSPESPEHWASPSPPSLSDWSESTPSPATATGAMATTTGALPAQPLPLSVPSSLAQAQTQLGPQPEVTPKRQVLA

[20] = probe aEGFR binding to arrayed compounds – biochemical, biotinylated probe, 635/667 nm fluorescence, primary screen (AID 1097); details: small-molecule microarray, higher = more signal;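 further: probe is a biotinylated anti-EGFR antibody binding compounds printed on slides; score combines fluorescence near 667 nm and signal to noise of each spot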

SMILES	composite z-score [1]	composite z-score [2]	composite z-score [3]	composite z-score [4]	composite z-score [5]	composite z-score [6]	composite z-score [7]	z-score [8]	composite z-score [9]	composite z-score [10]	composite z-score [11]	z-score [12]	z-score [13]	z-score [14]	composite z-score [15]	z-score [16]	composite z-score [17]	composite z-score [18]	composite z-score [19]	composite z-score [20]
CC(C)=CCCC(C)=CCON=C1C[C@@H](O)[C@@H](O)[C@@H]2[C@@H]3C(=O)N(Cc4ccccc4)C(=O)[C@@H]3CC[C@@H]12	-0.249	0.585	-0.0548	0.649	0.194	0.34	1.05	0.365 (inactive)	0.172	0.204	1.09	0.432 (inactive)	-0.114 (inactive)	-0.535 (inactive)	-0.859	0.326 (inactive)	-0.114	1.33	0.637	0.012
C=CC[C@@H]1C=C[C@H](ON=C(C)CCC(=O)OC[C@H]2O[C@H](c3ccccc3)C=C[C@@H]2Oc2ccc(OC)cc2)[C@@H](CO)O1	-0.409	-0.324	-0.163	0.13	-1.06	0.372	0.215	0.403 (inactive)	-0.303	-0.147	0.12	0.0343 (inactive)	-0.212 (inactive)	0.261 (inactive)	-0.177	0.358 (inactive)	-0.209	0.185	-1.3	-0.172
CC(C)CON=C1C[C@@H](O)[C@@H](O)[C@@H]2[C@@H]3C(=O)N(C4CCCCC4)C(=O)[C@@H]3CC[C@H]12	-0.475	0.6	-0.0383	0.848	1.14	0.936	0.743	-0.276 (inactive)	0.272	-0.169	1.42	0.0058 (inactive)	0.303 (inactive)	-0.393 (inactive)	1.1	0.411 (inactive)	-0.0396	0.683	1.13	-0.0817
COC(=O)CC=C[C@@H](C)[C@@H]1C=C[C@H](O)[C@@H](CO)O1	-0.202	0.124	-0.106	0.376	0.432	-0.196	-0.0778	-0.163 (inactive)	0.225	-0.176	-0.266	0.773 (inactive)	1.08 (inactive)	0.531 (inactive)	0.296	0.426 (inactive)	-0.177	0.381	0.601	-0.338
C=CC[C@@H]1C=C[C@H](ON=C[C@@H](C)[C@H](OCc2ccccc2)C(C)C)[C@@H](CO)O1	-0.227	-0.14	0.342	-0.433	-1.1	-0.241	-0.255	0.715 (inactive)	-0.0578	-0.0618	0.261	-1.46 (inactive)	-3.98 (inactive)	-0.515 (inactive)	0.602	0.15 (inactive)	-0.228	-0.244	-0.0585	-0.146
COc1ccc(O[C@H]2C=C[C@@H](c3ccccc3)O[C@@H]2CON=C(C)CCC(=O)OC[C@H]2O[C@H](c3ccccc3)C=C[C@@H]2Oc2ccc(OC)cc2)cc1	0.0321	-0.543	-0.141	0.0207	-1.5	-0.496	-1.1	0.634 (inactive)	-0.677	-0.0994	-2.44	0.76 (inactive)	0.91 (inactive)	0.525 (inactive)	-1.78	-0.0503 (inactive)	-0.294	-0.769	0.0708	-0.267
CC(CCN1CCCCc2nc(C)c(C)cc21)=NO[C@H](C)c1cn([C@H](CO)Cc2ccccc2)nn1	-0.476	0.736	-0.0894	0.205	-0.248	-0.0339	0.362	2.09 (inactive)	0.627	-0.0237	1.1	-0.585 (inactive)	0.446 (inactive)	-0.382 (inactive)	0.592	-0.425 (inactive)	0.0345	0.196	0.108	-0.026
Cc1ccc(S(=O)(=O)N[C@@H]2COC(=O)[C@@H](C)COC(=O)CC=C[C@H]2C)cc1	-0.305	0.155	-0.0777	0.259	0.672	-0.126	0.167	0.204 (inactive)	0.045	0.251	-0.496	1.19 (inactive)	0.227 (inactive)	1.02 (inactive)	-0.548	-0.266 (inactive)	-0.183	0.49	0.702	-0.182
CCOC(=O)[C@H](CC(C)C)NC(=O)CCC1CC(OC(=O)NCc2cccc3ccccc23)CC2(CCCC(COC(=O)NCC3CCCCC3)O2)O1 (stereo not given in full)	-0.338	0.194	-0.0744	0.54	0.763	0.589	0.907	0.791 (inactive)	0.615	0.0623	1.47	-0.402 (inactive)	-0.947 (inactive)	0.0127 (inactive)	1.11	-0.683 (inactive)	-0.0151	0.895	0.818	-0.0828
C#CCCCON=C1[C@H]2CCn3c(=O)n(C)c(=O)n3[C@H]2[C@H](O)[C@@H]2O[C@H]12	-0.454	0.588	0.0624	0.382	1.05	-0.0714	0.58	0.678 (inactive)	0.159	0.535	-0.677	0.516 (inactive)	-0.377 (inactive)	0.658 (inactive)	-0.0133	-0.305 (inactive)	-0.132	1.18	0.891	-0.148
